An excerpt weighted towards active compounds, which were near 3.4% of everything screened.
Mcl-1 Bim block = inhibitors of Bim-Mcl-1 interaction, human; inhibition, % at 10 µM; Bead-based flow cytometry, Bim peptide-Mcl-1 binding; 190,000 tested, 0.1% active; in the data active = inhibition above about 40%;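 note: 0% = no compound tracer wells and 100% = peptide blocker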
Target sequence (Q07820 whole entry, looked up): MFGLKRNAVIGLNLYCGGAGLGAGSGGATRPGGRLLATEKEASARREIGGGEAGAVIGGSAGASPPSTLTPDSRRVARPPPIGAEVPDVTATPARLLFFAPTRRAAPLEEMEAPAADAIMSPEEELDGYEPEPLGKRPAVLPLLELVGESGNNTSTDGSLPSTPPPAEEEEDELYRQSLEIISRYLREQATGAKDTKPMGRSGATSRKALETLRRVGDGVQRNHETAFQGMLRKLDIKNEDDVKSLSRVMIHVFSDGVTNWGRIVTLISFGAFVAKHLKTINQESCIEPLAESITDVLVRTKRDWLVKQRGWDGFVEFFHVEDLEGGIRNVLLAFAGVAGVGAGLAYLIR
Mcl1 Bid PPI = disrupts binding of human Mcl-1 to Bid peptide | Q07820 | TR-FRET Mcl-1/Bid-Dy647 peptide binding, 1536-well | inhibition, % at 21.7 µM | 220,000 tested, 0.97% active;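 active = compounds that cut the binding signal by more than half at the single screening dose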;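 note: His-tagged Mcl-1 with europium anti-His antibody binding Bid BH3 peptide; 0% = Mcl-1 plus peptide wells and 100% = peptide-only wells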
14-3-3 Bad inh = disrupts binding of bovine 14-3-3 zeta to phospho-Bad peptide. inhibition, % at 21.7 µM. TR-FRET 14-3-3zeta/Dy647-pBad peptide displacement, 1 h. 220,000 tested, 0.71% active. AID 781. P63103;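 active = inhibition above about 70%, limit read from the data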;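 note: 0% = full 14-3-3 plus peptide FRET controls and 100% = background without 14-3-3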
p47phox inh = blocks human p47phox regulatory protein of NADPH oxidases. P14598. p47phox/p22phox peptide binding, fluorescence polarization, 2 h. inhibition, % at 24.7 µM. 220,000 tested, 0.53% active. AID 1274;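 note: 0% = p47phox with labelled peptide and 100% = labelled peptide alone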
eIF4E 4G PPI = blocks eIF4E binding to eIF4G. 220,000 tested, 0.37% active. TR-FRET eIF4E-eIF4GI(517-606) binding, 2 h. inhibition, % at 21.7 µM. P63073+Q04637;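 note: 0% = full FRET control wells and 100% = background wells lacking eIF4GI fragment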
Mcl1 Noxa PPI = Mcl-1/Noxa interaction inhibition; Q07820; TR-FRET Mcl-1/Noxa peptide binding, 2 h; inhibition, % at 21.7 µM; 220,000 tested, 1.5% active;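 active = compounds that cut the protein-peptide binding signal by more than 50% relative to plate controls in a single-dose test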;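 note: His-tagged Mcl-1 with rhodamine Noxa BH3 peptide and terbium anti-His antibody; 0% = Mcl-1 plus Noxa peptide wells and 100% = peptide-only wells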
* marks the source's active call; other numbers are inactive results; [ ] = dose if it differs, or a comment.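 Rule for the calls, unless noted: active = inhibition above about 30% (limit read from the data); inactive = the rest.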

Results for O=C(NCc1ccccc1)C1=C[C@@H](c2coc3ccccc3c2=O)C[C@@H](OCc2ccc(CO)cc2)O1 ?
Mcl-1 Bim block: 0; Mcl1 Bid PPI: 9; 14-3-3 Bad inh: 2; p47phox inh: -23; eIF4E 4G PPI: 1; Mcl1 Noxa PPI: 11

How did Cc1ccc(Cl)cc1Nc1nc(-c2sc(NC(=O)c3cccc(Cl)c3)nc2C)cs1 do in these assays?
Mcl-1 Bim block: -3; Mcl1 Bid PPI: 61*; 14-3-3 Bad inh: 89*; p47phox inh: -26; eIF4E 4G PPI: -20; Mcl1 Noxa PPI: 40

How did O=C1NC(=S)S/C1=C\c1ccc(SCc2ccccc2)o1 do in these assays?
Mcl-1 Bim block: 0; Mcl1 Bid PPI: -17; 14-3-3 Bad inh: -6; p47phox inh: -54; eIF4E 4G PPI: 19; Mcl1 Noxa PPI: 81*

How did COCCN1CCC(CNCc2cn(-c3cc(C)ccc3C)nc2-c2ccccc2)C1 (stereo not given) do in these assays?
Mcl-1 Bim block: -2; Mcl1 Bid PPI: -48; 14-3-3 Bad inh: 11; p47phox inh: -11; eIF4E 4G PPI: -1; Mcl1 Noxa PPI: 17

Results for O=C(NN=C(Cc1ccccc1)Cc1ccccc1)C1CC1 ?
Mcl-1 Bim block: -1; Mcl1 Bid PPI: -23; 14-3-3 Bad inh: -19; p47phox inh: -9; eIF4E 4G PPI: 0; Mcl1 Noxa PPI: -1

How did O=C(/C=C/c1ccco1)NC(=S)Nc1ccc(O)c(-c2nc3ccccc3s2)c1 do in these assays?
Mcl-1 Bim block: -6; Mcl1 Bid PPI: 59*; 14-3-3 Bad inh: 22; p47phox inh: 11; eIF4E 4G PPI: 6; Mcl1 Noxa PPI: 52*

Results for CCn1c(Cc2ccccc2)nnc1SCC(=O)Nc1ccccc1O ?
Mcl-1 Bim block: -2; Mcl1 Bid PPI: -10; 14-3-3 Bad inh: 0; p47phox inh: 0; eIF4E 4G PPI: 0; Mcl1 Noxa PPI: 8

How did Cn1nnnc1SCC1=C(C(=O)O)N2C(=O)[C@@H](NC(=O)[C@H](O)c3ccccc3)[C@H]2SC1 do in these assays?
Mcl-1 Bim block: -4; Mcl1 Bid PPI: -57; 14-3-3 Bad inh: 70; p47phox inh: -16; eIF4E 4G PPI: 8; Mcl1 Noxa PPI: 51*

How did Cc1ccc(/C=N/NC(=O)CCCOc2ccc(Cl)cc2Cl)cc1 do in these assays?
Mcl-1 Bim block: -1; Mcl1 Bid PPI: 1; 14-3-3 Bad inh: 9; p47phox inh: -7; eIF4E 4G PPI: 4; Mcl1 Noxa PPI: -5

What do the screens show for `COc1ccc(C(O)c2nccc3cc(OC)c(OC)cc23)cc1OC` (stereo not given)?
Mcl-1 Bim block: 0; Mcl1 Bid PPI: -29; 14-3-3 Bad inh: 92*; p47phox inh: 1; eIF4E 4G PPI: -2; Mcl1 Noxa PPI: 2

How did CN1CCN(S(=O)(=O)Cc2ccc(Cl)cc2)CC1 do in these assays?
Mcl1 Bid PPI: -28; 14-3-3 Bad inh: 0; p47phox inh: -2; eIF4E 4G PPI: -3; Mcl1 Noxa PPI: 17

How did COc1ccc(Nc2nc(-c3cccc([N+](=O)[O-])c3)nc3ccccc23)c(OC)c1 do in these assays?
Mcl-1 Bim block: -6; Mcl1 Bid PPI: 34; 14-3-3 Bad inh: 17; p47phox inh: 11; eIF4E 4G PPI: -3; Mcl1 Noxa PPI: 27

What do the screens show for `Cc1csc2nc(CSc3nc4ccccc4o3)cn12`?
Mcl-1 Bim block: -4; Mcl1 Bid PPI: 20; 14-3-3 Bad inh: 1; p47phox inh: -3; eIF4E 4G PPI: 2; Mcl1 Noxa PPI: 51*

What do the screens show for `O=C(Nc1ccnc(=O)[nH]1)c1sc2ccccc2c1Cl`?
Mcl1 Bid PPI: 58*; 14-3-3 Bad inh: 51; p47phox inh: -1; eIF4E 4G PPI: -14; Mcl1 Noxa PPI: 11

Results for CC(=O)c1c(C(C)=O)c(C)n(-c2nc(-c3ccc(C)c(C)c3)c(C)s2)c1C ?
Mcl-1 Bim block: -1; Mcl1 Bid PPI: 12; 14-3-3 Bad inh: 2; p47phox inh: -5; eIF4E 4G PPI: -2; Mcl1 Noxa PPI: 4

Results for COc1ccc2c(c1)O[C@H](c1ccc3c(c1)OCO3)[C@@H](OC(=O)Nc1cc(OC)c(OC)c(OC)c1)C2=O ?
Mcl-1 Bim block: 0; Mcl1 Bid PPI: -8; 14-3-3 Bad inh: 81*[fluorescence artefact?]; p47phox inh: 2; eIF4E 4G PPI: 0; Mcl1 Noxa PPI: -9

What do the screens show for `O=C(CN1C(=O)/C(=C\c2cccc(F)c2)Oc2ccccc21)N1CCN(c2ccccn2)CC1`?
Mcl-1 Bim block: -3; Mcl1 Bid PPI: 54*; 14-3-3 Bad inh: 51; p47phox inh: 14; eIF4E 4G PPI: -9; Mcl1 Noxa PPI: -12

What do the screens show for `CCN1CCN(CCOCCOc2ccccc2-c2ccccc2)CC1`?
Mcl-1 Bim block: 2; Mcl1 Bid PPI: 39; 14-3-3 Bad inh: 71*; p47phox inh: 5; eIF4E 4G PPI: 3; Mcl1 Noxa PPI: 25
